Only some compounds are listed: those with a hit (about 3.1% of all), similar ones and a draw of the others.
Autofluor counter = flagged as autofluorescent in microsphere protease counterscreen. compound autofluorescence counterscreen, microsphere flow cytometry; active compounds read high. fluorescence intensity (concentration not given with the values). actives 3.1% (n = 360,000). AID 624483; in the data active = fluorescence intensity above about 16000; inconclusive = no clear call, values can overlap the other calls
PriA SSB inh = inhibitors of Klebsiella pneumoniae PriA binding to SSB C-terminal tail. AlphaScreen SSBct-PriA binding, biotinylated peptide. inhibition, % at 33 µM. actives 0.6% (n = 430,000). AID 1272365; in the data active = inhibition mostly above about 37%, no sharp cut-off; inactive = mostly below about 20%
BoNT-F LC inh = blocks Botulinum neurotoxin F light chain protease; Multiplex microsphere protease cleavage assay, flow cytometry; inhibition, % at 10 µM; actives 0.22% (n = 360,000); AID 588497; in the data active = inhibition above about 35%, passing the limit was not always enough; inconclusive = no clear call, values can overlap the other calls
BoNT A protease = BoNT A light chain protease inhibition. multiplex microsphere protease substrate cleavage, flow cytometry. inhibition, % at 10 µM. actives 0.17% (n = 360,000). AID 588499
Anthrax LF inh2 = blocks Bacillus anthracis lethal factor protease | P15917 | multiplex microsphere protease cleavage assay, LF | inhibition, % at 10 µM | actives 0.12% (n = 360,000) | AID 588501
Target sequence (P15917 whole entry, looked up): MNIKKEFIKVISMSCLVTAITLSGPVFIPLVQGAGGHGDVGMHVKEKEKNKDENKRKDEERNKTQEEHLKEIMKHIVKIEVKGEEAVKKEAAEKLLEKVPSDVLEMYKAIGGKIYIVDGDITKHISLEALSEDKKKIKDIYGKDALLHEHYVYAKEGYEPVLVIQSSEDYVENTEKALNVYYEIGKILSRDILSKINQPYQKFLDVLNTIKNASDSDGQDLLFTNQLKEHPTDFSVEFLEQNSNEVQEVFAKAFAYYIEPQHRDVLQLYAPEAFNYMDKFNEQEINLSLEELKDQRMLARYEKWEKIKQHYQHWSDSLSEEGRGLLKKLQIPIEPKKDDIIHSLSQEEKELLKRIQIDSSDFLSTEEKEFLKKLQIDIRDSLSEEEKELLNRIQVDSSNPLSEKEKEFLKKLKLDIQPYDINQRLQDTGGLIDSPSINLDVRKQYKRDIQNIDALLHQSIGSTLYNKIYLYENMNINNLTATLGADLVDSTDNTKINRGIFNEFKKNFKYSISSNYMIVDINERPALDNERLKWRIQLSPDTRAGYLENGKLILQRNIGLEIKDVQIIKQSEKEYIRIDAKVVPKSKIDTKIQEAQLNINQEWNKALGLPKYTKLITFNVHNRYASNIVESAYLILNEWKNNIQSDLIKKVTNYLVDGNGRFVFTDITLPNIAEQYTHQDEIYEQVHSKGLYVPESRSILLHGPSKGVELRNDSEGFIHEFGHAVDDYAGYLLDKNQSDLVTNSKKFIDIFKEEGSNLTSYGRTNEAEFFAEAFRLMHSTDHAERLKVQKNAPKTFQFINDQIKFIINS
Large screens that a line does not name were inactive. Rule as the data show it, unless noted: active = inhibition above about 30%; inconclusive = no clear call, values can overlap the other calls; inactive = below that.

OC(COc1ccc(C23CC4CC(CC(C4)C2)C3)cc1)C[N+]1(Cc2ccccc2)CCOCC1 (stereo unspecified)	PriA SSB inh 45.0 (no result: Autofluor counter, BoNT-F LC inh, BoNT A protease, Anthrax LF inh2)
CCOc1cc(C(=O)NCc2ccc(-c3nc4ccccc4o3)cc2)cc(OCC)c1OCC	Autofluor counter 16439
Cc1ccccc1Nc1nc(N2CCC(Cc3ccccc3)CC2)nc2c1cnn2C	none (no result: Autofluor counter, BoNT-F LC inh, BoNT A protease, Anthrax LF inh2)
CC(=O)N(Nc1ccccc1)c1ccccc1	BoNT-F LC inh 35
CCOC(=O)c1ccccc1NC(=O)c1cc2sccc2n1C	Autofluor counter 22752
Cc1ccnc2c1ccc1c(C)ccnc12	PriA SSB inh 98
O=C1CC(c2ccccc2)CC(O)=C1C=NC1CCCCC1 (stereo unspecified)	Autofluor counter 23531
C#CCNc1cc(C)nc2ncnn12	Autofluor counter 24731, BoNT A protease inconclusive
CC(C)(C)C1CCC2(CC1)C(C#N)=C(SCC(=O)NC1CCCCC1)NC(=O)C2C#N (stereo unspecified)	none
CC(=O)N1c2ccc(S(=O)(=O)N3CCN(c4ccc5nncn5n4)CC3)cc2CC1C (stereo unspecified)	none (no result: Autofluor counter, BoNT-F LC inh, BoNT A protease, Anthrax LF inh2)
COc1cc2nc(SCc3ccc(Cl)cc3Cl)n(Cc3cccs3)c(=N)c2cc1OC	Autofluor counter 20638
COc1cc(CNc2ncn[nH]2)cc(Br)c1OC	Autofluor counter 23846, BoNT A protease inconclusive
O=C1C[C@H](N2CCN(Cc3ccccc3)CC2)C(=O)N1c1cccc(C(F)(F)F)c1	none (no result: Autofluor counter, BoNT-F LC inh, BoNT A protease, Anthrax LF inh2)
COc1ccc(NC(=O)CNC(=O)c2cccs2)cc1Cl	none
C=CC(=O)Nc1cccc(N(C)c2ccnc(Nc3ccc(N4CCN(C)CC4)cc3)n2)c1	PriA SSB inh 57
Clc1ccc(CSc2nncn2-c2ccccn2)cc1	Autofluor counter 23849
CCOC(=O)C1CCN(C(=O)c2cccc(C(=O)N3CCC(C(=O)OCC)CC3)c2)CC1	Autofluor counter 21616, BoNT A protease inconclusive
O=C(CSc1nc2ccccc2[nH]1)N1CCN(c2ccccc2)CC1	none
COc1cccc(Oc2nnnn2-c2ccccc2)c1	none
Fc1ccccc1COc1cccc(/C=N/n2cnnc2)c1	Autofluor counter 24150 (no result: PriA SSB inh)
O=C(CCC(=O)N1CC2C[C@H](C1)Cn1c2cccc1=O)NCc1ccccc1C(F)(F)F	none (no result: Autofluor counter, BoNT-F LC inh, BoNT A protease, Anthrax LF inh2)
CN(C)S(=O)(=O)c1ccc(C(=O)N2CCCC(Cc3nc(C4CC4)no3)C2)cc1 (stereo unspecified)	none (no result: Autofluor counter, BoNT-F LC inh, BoNT A protease, Anthrax LF inh2)
O=C(Nc1cc(OCc2ccc3c(c2)OCO3)ncn1)c1ccc(Cn2ccnc2)cc1	none (no result: Autofluor counter, BoNT-F LC inh, BoNT A protease, Anthrax LF inh2)
CC(C)(C)c1nc(NCCN2CCOCC2)c2nnn(Cc3ccccc3Cl)c2n1	Autofluor counter 23490
Cc1c(C(=O)NC2=NCCS2)oc2ccccc12	Autofluor counter 21128
O=C(Nc1ccc(F)cc1)C1CCN(c2nnnn2-c2ccccc2)CC1	Autofluor counter 19751, BoNT A protease inconclusive
CCC(=O)N1CCc2cc(Br)cc(S(=O)(=O)NC3CCCc4ccccc43)c21 (stereo unspecified)	none (no result: Autofluor counter, BoNT-F LC inh, BoNT A protease, Anthrax LF inh2)
C=CC(=O)Nc1cccc(Oc2ccnc(Nc3ccc(N4CCN(C)CC4)cc3)n2)c1	PriA SSB inh 61
Cc1ccccc1NC(=O)CN1C(=O)CSc2ccccc21	none
CCN(CC)CCN(C(=O)Cc1cccc2ccccc12)c1nc2cc3c(cc2s1)OCO3	PriA SSB inh 35.0 (no result: Autofluor counter, BoNT-F LC inh, BoNT A protease, Anthrax LF inh2)
O=C(CSc1nc(-c2ccccc2)cs1)Nc1ccccc1[N+](=O)[O-]	PriA SSB inh 48
CCOc1cccc(N2C(=O)CC(N3CCN(c4ccc(S(=O)(=O)CC)cc4)CC3)C2=O)c1 (stereo unspecified)	Autofluor counter 22715
O=C(c1cccc(OCc2ccccc2)c1)N1CCC(S(=O)(=O)c2ccccc2)CC1	none (no result: Autofluor counter, BoNT-F LC inh, BoNT A protease, Anthrax LF inh2)
C=CC[n+]1c(C)csc1Nc1cccc(Br)c1	PriA SSB inh 61.4
O=C(Cn1cc(-c2ccccc2)c(N2CCOCC2)n1)NCCC1=CCCCC1	none (no result: Autofluor counter, BoNT-F LC inh, BoNT A protease, Anthrax LF inh2)
COc1cccc(C(=O)N2CCN(c3nc4c(C)c(Cl)ccc4s3)CC2)c1OC	none (no result: Autofluor counter, BoNT-F LC inh, BoNT A protease, Anthrax LF inh2)
C#CCNc1cc(-c2ccccc2)nc2ncnn12	none
CCc1ccc(S(=O)(=O)NCC2CCN(Cc3ccccc3)CC2)s1	none (no result: Autofluor counter, BoNT-F LC inh, BoNT A protease, Anthrax LF inh2)
O=C1c2ccccc2C(=O)N1CCCc1nc2ccccc2c(=O)n1CCCn1ccnc1	Autofluor counter 19567
CCN1CCn2c1nc(N1CCCCC1)nc2=O	none
O=C(NCCCN1CCOCC1)c1cccs1	Autofluor counter 19558, BoNT A protease inconclusive
COc1ccc(C(CNC(=O)c2cccc(S(=O)(=O)N3CCCC3)c2)N2CCCC2)cc1 (stereo unspecified)	Autofluor counter 26904
O=S(=O)(NCCOc1ccc(-c2ccc(F)cc2)nn1)c1ccc2c(c1)CCCC2	none (no result: Autofluor counter, BoNT-F LC inh, BoNT A protease, Anthrax LF inh2)
COc1ccc(OC)c(-c2cc(C(=O)NCc3cc(-c4ccco4)n(C)n3)n(C)n2)c1	none (no result: Autofluor counter, BoNT-F LC inh, BoNT A protease, Anthrax LF inh2)
CC(C)(C)c1ccc(NC(=O)NNC(=O)c2cccn(Cc3cccc(F)c3)c2=O)cc1	none (no result: Autofluor counter, BoNT-F LC inh, BoNT A protease, Anthrax LF inh2)
C=c1ccccc1=C1N=C(NC(=O)CSc2nnc3ccccn23)NS1	none (no result: Autofluor counter, BoNT-F LC inh, BoNT A protease, Anthrax LF inh2)
O=c1[nH]cnc2c1C(c1ccccc1[N+](=O)[O-])c1c(nc[nH]c1=O)O2	Autofluor counter 20743
CN1CCc2cc(C(CNC(=O)C(=O)Nc3ccc(F)c(Cl)c3)N(C)C)ccc21 (stereo unspecified)	none (no result: Autofluor counter, BoNT-F LC inh, BoNT A protease, Anthrax LF inh2)
CCOc1ccccc1NC(=O)CN1CCC(NC(=O)c2ccccc2)CC1	none
COc1ccccc1NC(=O)CSc1nnc(C2CCCCC2)n1N	none
O=C(c1ccccc1)c1cnc(Nc2ccccc2Cl)s1	Autofluor counter 21405
CN(C)/C=C1\C(=O)N(c2ccc(Oc3ccccc3)cc2)CS1=O (stereo unspecified)	Autofluor counter 22670
O=C(NNc1ccccc1[N+](=O)[O-])Nc1ccccc1	Autofluor counter 20435, BoNT A protease inconclusive
O=C(CSc1nnnn1C1CCCCC1)N1CCOCC1	none
Cn1c(=O)c2c[nH]cc2n(C)c1=O	none (no result: Autofluor counter, BoNT-F LC inh, BoNT A protease, Anthrax LF inh2)
COc1ccc(S(=O)(=O)Nc2ccc3c(c2)OCO3)cc1OC	Autofluor counter 18331, BoNT A protease inconclusive
Cc1ccc(S(=O)(=O)NCC2(c3ccc(F)cc3)CCOCC2)cc1C	none (no result: Autofluor counter, BoNT-F LC inh, BoNT A protease, Anthrax LF inh2)
O=C(Nc1cccc2ccccc12)NC1CC(=O)N(c2ccc(F)cc2)C1 (stereo unspecified)	none (no result: Autofluor counter, BoNT-F LC inh, BoNT A protease, Anthrax LF inh2)
O=[N+]([O-])c1cccnc1Sc1ccc(Cl)cc1	PriA SSB inh 52
O=S(=O)(Nn1c(O)c(C=C2N=c3ccccc3=N2)sc1=S)c1ccccc1	none
O=[N+]([O-])c1cc(CN2CCCC2)ccc1Sc1ccc(Cl)cc1	PriA SSB inh 42.7
c1ccc(-c2nnc3ccc(SCc4cccc5ccccc45)nn23)nc1	none (no result: Autofluor counter, BoNT-F LC inh, BoNT A protease, Anthrax LF inh2)
C[C@](O)(CNC(=O)COc1ccccc1F)c1ccc(-c2ccccc2)cc1	none (no result: Autofluor counter, BoNT-F LC inh, BoNT A protease, Anthrax LF inh2)
O=C(NC1CCCCC1)C1(c2ccccc2)CC1(Cl)Cl (stereo unspecified)	none
CCc1c(C)nc2ncnn2c1N1CCC(C(=O)N2CCN(c3ccc(F)cc3)CC2)CC1	Autofluor counter 24650, BoNT A protease inconclusive
Cc1cccc(NC(=O)c2cc3n(n2)C(C(F)(F)F)CC(c2ccc4c(c2)OCO4)N3)c1 (stereo unspecified)	Autofluor counter 22193
COc1cnc(-c2ccccn2)nc1Sc1cccc(Cl)c1	Autofluor counter 17458
Cn1cccc1Cc1nnc(SCC(=O)NCC2CCCO2)n1C (stereo unspecified)	none
O=C(NNC(=O)c1ccc(Br)cc1)c1ccncc1	BoNT-F LC inh inconclusive, BoNT A protease inconclusive
O=S(=O)(Nc1ccc(-c2ccc(NS(=O)(=O)c3ccc(Br)cc3)cc2)cc1)c1ccc(Br)cc1	none (no result: Autofluor counter, BoNT-F LC inh, BoNT A protease, Anthrax LF inh2)
CSC(=O)CC(=O)NC(=O)c1ccccc1	Autofluor counter 25369
Cc1ccnc2c1ccc1cccnc12	PriA SSB inh 103
CCCOc1ccc(C2C(=O)N(C3CCCCCC3)CC(=O)N2Cc2ccco2)cc1OC (stereo unspecified)	Autofluor counter 22488

Source: PubChem (several laboratories)
